High-throughput results as filed in PubChem.
POLI inh = inhibitors of human DNA polymerase iota | Potency, µM (titrated, usually from 115 µM), inactives show at the top dose activity, negative = inhibition, hits mostly inhibitors | hit rate 1% among 390,000 | Pol iota fluorescent replication assay, 10 min | AID 588590
Target sequence (Q9UNA4 whole entry, looked up): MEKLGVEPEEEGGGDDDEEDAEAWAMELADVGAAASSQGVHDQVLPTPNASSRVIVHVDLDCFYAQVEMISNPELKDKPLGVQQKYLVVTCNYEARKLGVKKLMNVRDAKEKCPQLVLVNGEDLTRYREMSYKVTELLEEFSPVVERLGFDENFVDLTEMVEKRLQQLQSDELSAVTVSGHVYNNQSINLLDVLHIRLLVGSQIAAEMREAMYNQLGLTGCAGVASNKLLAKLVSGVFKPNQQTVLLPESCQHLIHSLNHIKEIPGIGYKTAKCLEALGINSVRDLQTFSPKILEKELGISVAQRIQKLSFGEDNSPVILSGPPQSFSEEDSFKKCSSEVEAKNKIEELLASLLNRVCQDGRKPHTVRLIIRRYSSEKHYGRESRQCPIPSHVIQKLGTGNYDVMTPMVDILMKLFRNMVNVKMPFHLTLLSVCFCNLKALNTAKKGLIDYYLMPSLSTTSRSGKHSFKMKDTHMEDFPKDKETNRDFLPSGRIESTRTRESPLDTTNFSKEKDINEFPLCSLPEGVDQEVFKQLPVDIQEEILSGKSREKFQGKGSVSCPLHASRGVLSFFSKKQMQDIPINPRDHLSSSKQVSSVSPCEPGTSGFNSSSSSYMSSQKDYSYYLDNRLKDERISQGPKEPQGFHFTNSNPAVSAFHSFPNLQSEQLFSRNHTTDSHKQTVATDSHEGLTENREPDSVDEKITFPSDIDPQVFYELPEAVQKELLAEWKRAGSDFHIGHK
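Fluorescent replication assay read twice, at 0 min and 10 min after adding 50 nM (final) substrate. Enzyme (10 nM) and compounds were first incubated 15 min at room temperature; enzyme-free buffer wells were negative controls.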
TDP1 block = inhibitors of human tyrosyl-DNA phosphodiesterase TDP1; Q9NUW8; recombinant TDP1, AlphaScreen DNA substrate cleavage; Potency, µM (titrated, usually from 130 µM), for inactives: at the highest dose activity change, negative = inhibition, most hits filed as inhibitors; hit rate 0.28% among 350,000; note: % is set by controls: 0 for no effect and ±100 for the full control effect; nearly all actives have a fitted effect of over 40% in size
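E. coli-derived human Tdp1, 1 nM final. Cpd preinc 15 min RT; substrate 15 nM final, 5 min RT; AS bead mix 10 ug/ml final, 10 min RT. Signal loss = tyrosine-FITC cleavage. No-enzyme wells = max signal.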
Pol eta inh-1 = inhibitors of human DNA polymerase eta; Q9Y253; recombinant Pol eta, fluorescent DNA replication assay; Potency, µM (doses to about 114 µM), without a hit: at the top dose activity change, negative = inhibition, most hits filed as inhibitors; hit rate 1.2% among 390,000; AID 588591; note: % is set by controls: 0 for no effect and ±100 for the full control effect
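Pol eta (10 nM) was preincubated with compounds for 15 min at room temperature, after which fluorescent replication substrate (50 nM final) was added to start the reaction. Fluorescence was read kinetically at 0 and 10 min.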
POLB inh = blocks human DNA polymerase beta activity; P06746; Pol beta primer extension/strand displacement, fluorescence kinetic; Potency, µM (highest dose often 114 µM), inactives show at the top dose activity change, negative = inhibition, actives largely listed as inhibitors; hit rate 1.3% among 340,000; AID 485314; note: % is set by controls: 0 for no effect and ±100 for the full control effect
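Kinetic readout of DNA synthesis with strand displacement by Pol beta. Compound and 10 nM enzyme sit 15 min at room temperature; 50 nM substrate starts the reaction, read immediately and at 10 min.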
Pol kappa inh-1 = blocks human DNA polymerase kappa activity; AID 588579; Potency, µM (series often up to 107 µM), without a hit: at the top dose activity, negative = inhibition, most hits filed as inhibitors; purified Pol kappa, fluorescent DNA synthesis assay, 10 min; hit rate 0.53% among 400,000; Q9UBT6; note: % is set by controls: 0 for no effect and ±100 for the full control effect
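Here, compound and 10 nM enzyme are combined for 15 min at room temperature; adding 50 nM substrate (final) starts DNA synthesis, tracked by fluorescence at 0 and 10 min against buffer-only wells.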
PGK validate = TbPGK inhibition, hit validation. shares compounds with Pol kappa inh-1. TbPGK coupled GAPDH assay, Kinase-Glo luminescence. Potency, µM (highest dose often 57.5 µM), without a hit: at the top dose activity change, negative = inhibition, most hits filed as inhibitors. hit rate 79% among 500; note: % is set by controls: 0 for no effect and ±100 for the full control effect; nearly all actives have a fitted effect of over 65% in size
Pol iota confirm = Confirm cherry-picked inhibitors of human polymerase iota. shares compounds with Pol kappa inh-1. Pol iota primer extension, TAMRA/BHQ fluorescence. Potency, µM, hits mostly inhibitors. hit rate 77% among 1,500. AID 720496
Pol kappa inh-2 = Pol kappa (human) inhibition, cherry-pick confirmation | hit rate 76% among 920 | shares compounds with Pol eta inh-1 | purified Pol-kappa, fluorescent strand-displacement substrate | Potency, µM, hits mostly inhibitors
Pol eta inh-2 = Pol eta (human) inhibition, cherry-pick confirmation | AID 720502 | Potency, µM, hits mostly inhibitors | Pol eta primer extension, TAMRA/BHQ fluorescence, 10 min | hit rate 64% among 2,600 | shares compounds with Pol eta inh-1
An asterisk follows results filed as active; i = inactive; ? = inconclusive; / = no result given; [ ] = remark or other dose. Most compounds without a hit are left out; they make up all but 2.4% or so of the library. Calls come from the whole dose curve; as a rule, active = well fitted curve in the direction sought with a large enough effect; inconclusive = small, poorly fitted or top-dose-only effect, or another doubt; inactive = no such curve, though single readings can be large; an effect the other way counts as inactive or inconclusive. Potency is the fitted concentration of half-maximal effect.

SMILES | POLI inh | TDP1 block | Pol eta inh-1 | POLB inh | Pol kappa inh-1 | Pol iota confirm | Pol eta inh-2 | others
CCN(CC)CCCNc1oc(-c2ccc(OC)cc2)nc1C#N | 13% | 2% | -15% | -12% | -7%[60.1 µM] | / | /
CCN(CC)c1ccc(NC(=O)CCc2c(C)nc3ncnn3c2C)c(C)c1 | -2% | -5% | -15% | -2% | -13% | / | /
CCc1ccc(OCC(=O)N(Cc2ccc(C)cc2)Cc2ccco2)cc1 | -14% | -1% | -21% | -23% | 5% | / | /
Cc1cc(SCC(=O)Nc2ccc3[nH]c(=O)[nH]c3c2)nc2ccccc12 | ? | 45µM* | 40µM* | / | -4% | 60* | / | Pol kappa inh-2=?
CN=C1C=CC(=C(c2ccc(N(C)C)cc2)c2ccc(N(C)C)cc2)C=C1 | / | / | / | / | -6%[19.4 µM] | / | /
Cc1ccc(OCc2ccoc2C(=O)O)cc1C | ? | 50µM* | 7.1µM* | 18µM* | ? | / | ?
COc1ccccc1CNC(=O)COC(=O)c1cc(-c2ccco2)nc2ccccc12 | 7.1µM* | / | 14µM* | 5µM* | 22µM* | 21* | 24* | Pol kappa inh-2=15*
COc1ccc(O)c(C(=O)c2cc(SCC(=O)O)c3nc4sc5c(c4c(=O)n3c2)CCCC5)c1 | ? | / | 22µM* | ? | ? | 21* | 48*
O=C(Nc1ccccc1C(=O)O)c1cccc(NC(=O)c2ccccc2Br)c1 | 10% | / | -2% | 22% | -3% | / | /
Cc1ccc(NC(=O)Cn2cc(S(=O)(=O)Cc3ccc(F)cc3)c3ccccc32)cc1Cl | 79µM* | -2% | 18µM* | 25µM* | ? | 47* | 43*
COc1ccccc1NC(=O)CCN1CCN(CCC(=O)Nc2ccccc2OC)CC1 | / | 4% | / | -2% | / | / | /
CC(C)(C)c1ccc(C(=O)C[n+]2ccc(Cl)c3ccc(Cl)cc32)cc1 | 7% | / | / | / | -3% | / | /
Cc1cccc(-n2nc3c(c2NC(=O)c2ccco2)CS(=O)C3)c1C (stereo not drawn) | 81% | 2% | -17% | 0% | 4% | / | /
Cc1cc2oc(C(=O)Nc3sc4c(c3C(=O)NCC3CCCO3)CCCC4)cc(=O)c2cc1C (stereo not drawn) | 6% | 6% | -11% | 3% | -21% | / | /
Cc1c(P(=S)(c2ccccc2)c2ccccc2)[n+]2ccccc2n1CCCc1ccccc1 | / | 2% | / | / | / | / | /
O=C(O)CN1C(=O)/C(=C/c2ccc(N3CCCCC3)o2)SC1=S | i | 50µM* | 50µM* | 18µM* | 50µM* | 42* | 34* | Pol kappa inh-2=24*
O=C(O)CSc1cc(C(=O)c2ccccc2O)cn2c(=O)c3c(-c4ccccc4)csc3nc12 | ? | ? | 14µM* | 45µM* | ? | 21* | 27*
CC(C)=C1CCC(C)CC1=NNC(N)=S (stereo not drawn) | 47% | / | -10% | / | -4% | / | /
COc1cccc(CNS(=O)(=O)c2ccc3c(c2)C(C(C)C)C(=O)N3)c1 (stereo not drawn) | 11% | 3% | -9% | -3% | -13% | / | /
O=C(CCN1C(=O)/C(=C\C=C\c2ccccc2)SC1=S)Nc1ccc(C(=O)O)cc1 | ? | 14µM* | 28µM* | 20µM* | ? | 27* | 85*
O=S(=O)(c1cc(O)ccc1O)c1cccc2c(S(=O)(=O)c3cc(O)ccc3O)cccc12 | 7.9µM* | / | 4.5µM* | / | 18µM* | 8.4* | 15* | PGK validate=3.7µM*;Pol kappa inh-2=9.5*
COc1ccc(NC(=O)CN(C)C(=O)c2cc(-c3ccco3)nc3ccccc23)cc1 | 8.9µM* | 4µM* | 2.8µM* | / | 45µM* | 30* | 43*
CN(C)CCCNc1c2ccccc2nc2ccccc12 | 8.9µM* | / | 22µM* | 2.2µM* | 25µM* | 11* | / | Pol kappa inh-2=9.5*
Cc1ccc(C(=O)OCC(=O)c2ccc(CC(=O)N3CCOCC3)s2)c(C)c1 | 13µM* | 50µM* | 16µM* | / | 18µM* | 42* | ? | Pol kappa inh-2=38*
Cc1ccc(/C=C/c2onc(C)c2S(=O)(=O)N2CCC(C(=O)N(CCC(C)C)Cc3ccco3)CC2)cc1 | -4% | -1% | 0% | 21% | -10%[60.1 µM] | / | /
SMILES | POLI inh | TDP1 block | Pol eta inh-1 | POLB inh | Pol kappa inh-1 | Pol iota confirm | Pol eta inh-2 | others
COc1cc(F)c(S(=O)(=O)N2CCN(S(=O)(=O)c3cccc(NC(C)=O)c3)CC2)c(F)c1 | / | 2% | / | / | / | / | /
Cc1nn(C)c2c1c(C(F)(F)F)cc(=O)n2CC(=O)NCc1ccccc1Cl | 20% | 3% | -13% | -30% | 0% | / | /
COc1ccc(OC)c(/C(C)=N/Nc2ccc(C(=O)O)cc2)c1 | 5% | / | -19% | ? | -1% | / | /
CCC1Sc2ccc(S(=O)(=O)Nc3cc(OC)cc(OC)c3)cc2NC1=O (stereo not drawn) | 13% | 3% | -9% | 25% | 1% | / | /
COc1ccc(NC(=O)C(=O)NNC(=O)COc2ccc(OC)cc2)cc1 | 18% | 6% | -7% | 1% | 4% | / | /
O=C(CCCN1C(=O)/C(=C/c2ccco2)SC1=S)Nc1cccc(C(=O)O)c1 | 14µM* | / | 20µM* | 3.2µM* | 22µM* | 24* | 15*
COc1cc(O)c(C(C)=O)c(CC(=O)O)c1 | 13µM* | / | 3.2µM* | 16µM* | 13µM* | 17* | 8.5* | PGK validate=8.2µM*
O=C(O)c1cccc(N2C(=O)C3CC=CCC3C2=O)c1 (stereo not drawn) | 1% | 0% | 13% | -1% | -3% | / | /
CN(C)CCCn1c(=S)[nH]c2ccccc2c1=O | 44% | 3% | 6% | 0% | -11% | / | /
CC12CCC=CC1C(c1ccc(F)c(Br)c1)N(Cc1ccccc1)C2=O (stereo not drawn) | -5% | 2% | / | / | -1% | / | /
Cc1cc(OCC(=O)Nc2ccc(N3CCN(C(=O)c4ccco4)CC3)cc2)cc(C)c1Cl | ? | -3% | 79µM* | ? | -3% | 53* | ?
CC(OC(=O)c1cccc(O)c1)C(=O)N(C)Cc1ccccc1 (stereo not drawn) | 14% | / | 0% | / | -3% | / | /
O=C(c1coc(=O)c(Br)c1)N1CCC(C(O)(c2ccccc2)c2ccccc2)CC1 | 18% | 0% | -18% | -14% | 0% | / | /
CC(OC(=O)/C(C#N)=C/c1ccc(N(C)C)cc1)C(=O)N(C)Cc1ccccc1 (stereo not drawn) | 89µM* | 2% | 50µM* | 1% | ? | 27* | 24*
